# Source: PMC12820563, “FoxP3 forms a head-to-head dimer in vivo and stabilizes its multimerization on adjacent microsatellites”
# In all, about 16,000 sequences were measured (“rpm ratio (pull-down/input)”: median about 0.94, highest 2% from about 1.7 on). The entries come from a sample that favours the highest values as a whole.
# Target: T1, MBP-FoxP1dN (Mus musculus, UniProt P58462 326-579)
# T1 sequence: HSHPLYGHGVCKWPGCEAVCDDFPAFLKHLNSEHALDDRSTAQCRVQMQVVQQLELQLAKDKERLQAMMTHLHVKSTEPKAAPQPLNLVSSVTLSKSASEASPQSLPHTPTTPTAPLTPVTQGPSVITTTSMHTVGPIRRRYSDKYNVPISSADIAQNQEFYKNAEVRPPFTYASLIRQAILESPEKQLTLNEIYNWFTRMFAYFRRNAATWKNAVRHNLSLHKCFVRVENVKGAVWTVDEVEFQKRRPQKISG
# Assay: PD-seq (MBP pull-down with sequencing); 20 mM Tris-HCl pH 7.5, 100 mM NaCl, 1.5 mM MgCl2, 0.4 uM protein, 0.1 uM dsDNA library, 30 min, room temperature, amylose pull-down; high values mean tight binding
# Conditions: protein: recombinant; tags: His6-MBP; chain copies: 2; dsDNA, one strand shown
# Method in brief: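 Protein and DNA were mixed at 0.4 µM and 0.1 µM and held for 30 min at room temperature in Tris pH 7.5 buffer with NaCl and MgCl2; the protein was a His6-MBP-tagged, N-terminally truncated mouse FoxP3 or FoxP1 fragment from E. coli, and the DNA a Klenow-filled double-stranded degenerate library. Amylose resin captured the complexes, which were washed three times. Binding is read as reads-per-million enrichment of pull-down versus input after Illumina sequencing, with replicates pooled.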
row,Sequence,binding signal
1,GATGATTGTTCTCCCAGCTGATGAATTGACGCGGTCGAGTAAACAAATTTTCCTAATCTTTCTGTTCAAGCGCCATCTAC,1.01 RPM ratio (pull-down/input)
2,GATGATTGTTCTCCCAGCTGATGAATTGTGATGCTCGAGTAAACAAATTTTCCTAATCTTTCTGTTCAAGCGCCATCTAC,1.54 RPM ratio (pull-down/input)
3,GATGATTGTTCTCCCAGCTGATGAATTTGTACTCTCGAGTAAACAAATTTTCCTAATCTTTCTGTTCAAGCGCCATCTAC,1.15 RPM ratio (pull-down/input)
4,GATGATTGTTCTCCCAGCTGATGAATTATTTATATCGAGTAAACAAATTTTCCTAATCTTTCTGTTCAAGCGCCATCTAC,1.75 RPM ratio (pull-down/input)
5,GATGATTGTTCTCCCAGCTGATGAATTGTCATCATCGAGTAAACAAATTTTCCTAATCTTTCTGTTCAAGCGCCATCTAC,1.34 RPM ratio (pull-down/input)
6,GATGATTGTTCTCCCAGCTGATGAATTAGATTTCTCGAGTAAACAAATTTTCCTAATCTTTCTGTTCAAGCGCCATCTAC,0.85 RPM ratio (pull-down/input)
7,GATGATTGTTCTCCCAGCTGATGAATTGAGATTTTCGAGTAAACAAATTTTCCTAATCTTTCTGTTCAAGCGCCATCTAC,0.923 RPM ratio (pull-down/input)
8,GATGATTGTTCTCCCAGCTGATGAATTCAGTCTATCGAGTAAACAAATTTTCCTAATCTTTCTGTTCAAGCGCCATCTAC,0.905 RPM ratio (pull-down/input)
9,GATGATTGTTCTCCCAGCTGATGAATTCTTTATATCGAGTAAACAAATTTTCCTAATCTTTCTGTTCAAGCGCCATCTAC,1.02 RPM ratio (pull-down/input)
10,GATGATTGTTCTCCCAGCTGATGAATTTTTGACGTCGAGTAAACAAATTTTCCTAATCTTTCTGTTCAAGCGCCATCTAC,0.91 RPM ratio (pull-down/input)
11,GATGATTGTTCTCCCAGCTGATGAATTTGCTGTATCGAGTAAACAAATTTTCCTAATCTTTCTGTTCAAGCGCCATCTAC,1.16 RPM ratio (pull-down/input)
12,GATGATTGTTCTCCCAGCTGATGAATTTGATATTTCGAGTAAACAAATTTTCCTAATCTTTCTGTTCAAGCGCCATCTAC,1.13 RPM ratio (pull-down/input)
13,GATGATTGTTCTCCCAGCTGATGAATTGTTATATTCGAGTAAACAAATTTTCCTAATCTTTCTGTTCAAGCGCCATCTAC,1.57 RPM ratio (pull-down/input)
14,GATGATTGTTCTCCCAGCTGATGAATTCTTTTTTTCGAGTAAACAAATTTTCCTAATCTTTCTGTTCAAGCGCCATCTAC,1.07 RPM ratio (pull-down/input)
15,GATGATTGTTCTCCCAGCTGATGAATTAATGTAATCGAGTAAACAAATTTTCCTAATCTTTCTGTTCAAGCGCCATCTAC,1.68 RPM ratio (pull-down/input)
16,GATGATTGTTCTCCCAGCTGATGAATTGCTGTTGTCGAGTAAACAAATTTTCCTAATCTTTCTGTTCAAGCGCCATCTAC,2.5 RPM ratio (pull-down/input)

row,Sequence,binding signal
1,GATGATTGTTCTCCCAGCTGATGAATTCTTTGATTCGAGTAAACAAATTTTCCTAATCTTTCTGTTCAAGCGCCATCTAC,0.885 RPM ratio (pull-down/input)
2,GATGATTGTTCTCCCAGCTGATGAATTATGTTATTCGAGTAAACAAATTTTCCTAATCTTTCTGTTCAAGCGCCATCTAC,2.18 RPM ratio (pull-down/input)
3,GATGATTGTTCTCCCAGCTGATGAATTTATCAAATCGAGTAAACAAATTTTCCTAATCTTTCTGTTCAAGCGCCATCTAC,1.28 RPM ratio (pull-down/input)
4,GATGATTGTTCTCCCAGCTGATGAATTTTCACATTCGAGTAAACAAATTTTCCTAATCTTTCTGTTCAAGCGCCATCTAC,0.987 RPM ratio (pull-down/input)
5,GATGATTGTTCTCCCAGCTGATGAATTATATTCCTCGAGTAAACAAATTTTCCTAATCTTTCTGTTCAAGCGCCATCTAC,0.968 RPM ratio (pull-down/input)
6,GATGATTGTTCTCCCAGCTGATGAATTGTTTATGTCGAGTAAACAAATTTTCCTAATCTTTCTGTTCAAGCGCCATCTAC,2.77 RPM ratio (pull-down/input)
7,GATGATTGTTCTCCCAGCTGATGAATTAAATCACTCGAGTAAACAAATTTTCCTAATCTTTCTGTTCAAGCGCCATCTAC,1.09 RPM ratio (pull-down/input)
8,GATGATTGTTCTCCCAGCTGATGAATTCGCCCGTTCGAGTAAACAAATTTTCCTAATCTTTCTGTTCAAGCGCCATCTAC,0.826 RPM ratio (pull-down/input)
9,GATGATTGTTCTCCCAGCTGATGAATTTCCCCATTCGAGTAAACAAATTTTCCTAATCTTTCTGTTCAAGCGCCATCTAC,0.898 RPM ratio (pull-down/input)
10,GATGATTGTTCTCCCAGCTGATGAATTATATAAATCGAGTAAACAAATTTTCCTAATCTTTCTGTTCAAGCGCCATCTAC,1.16 RPM ratio (pull-down/input)
11,GATGATTGTTCTCCCAGCTGATGAATTAGATTGCTCGAGTAAACAAATTTTCCTAATCTTTCTGTTCAAGCGCCATCTAC,0.987 RPM ratio (pull-down/input)
12,GATGATTGTTCTCCCAGCTGATGAATTTCTGCAGTCGAGTAAACAAATTTTCCTAATCTTTCTGTTCAAGCGCCATCTAC,0.883 RPM ratio (pull-down/input)
13,GATGATTGTTCTCCCAGCTGATGAATTTGATGTTTCGAGTAAACAAATTTTCCTAATCTTTCTGTTCAAGCGCCATCTAC,1.16 RPM ratio (pull-down/input)
14,GATGATTGTTCTCCCAGCTGATGAATTGCAACAATCGAGTAAACAAATTTTCCTAATCTTTCTGTTCAAGCGCCATCTAC,1.91 RPM ratio (pull-down/input)
15,GATGATTGTTCTCCCAGCTGATGAATTTTGCTTTTCGAGTAAACAAATTTTCCTAATCTTTCTGTTCAAGCGCCATCTAC,1.49 RPM ratio (pull-down/input)
